Source: PubChem
Many of the other results were omitted from the sample, so hits are more common in it than they were.
USP2a inh – inhibitors of human ubiquitin-specific protease USP2a; O75604; USP2a enzymatic assay, qHTS inhibition; Potency, µM (titrated, usually from 38.3 µM), inactives show top-dose activity change, negative = inhibition, most hits filed as inhibitors; hit rate 0.1% among 60,000; note: nearly all actives have a fitted effect of over 60% in size
Target sequence (O75604 whole entry, looked up): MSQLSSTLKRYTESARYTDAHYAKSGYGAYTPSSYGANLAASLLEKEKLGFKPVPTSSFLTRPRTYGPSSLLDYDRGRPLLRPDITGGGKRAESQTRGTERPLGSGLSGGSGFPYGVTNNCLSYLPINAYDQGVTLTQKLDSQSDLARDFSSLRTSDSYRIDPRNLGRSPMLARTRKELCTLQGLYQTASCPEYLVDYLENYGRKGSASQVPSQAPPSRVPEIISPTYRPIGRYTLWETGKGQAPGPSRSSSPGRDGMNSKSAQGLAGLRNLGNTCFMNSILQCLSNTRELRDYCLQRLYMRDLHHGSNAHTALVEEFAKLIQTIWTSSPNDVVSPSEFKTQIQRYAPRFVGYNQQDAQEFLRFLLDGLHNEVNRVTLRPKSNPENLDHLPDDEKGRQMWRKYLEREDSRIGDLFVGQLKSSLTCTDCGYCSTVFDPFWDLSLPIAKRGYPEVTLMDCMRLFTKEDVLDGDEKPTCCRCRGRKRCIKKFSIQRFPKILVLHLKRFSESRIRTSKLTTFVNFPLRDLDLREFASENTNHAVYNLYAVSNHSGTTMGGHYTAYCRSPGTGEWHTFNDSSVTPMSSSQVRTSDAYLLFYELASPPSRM
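Inhibition is measured in a cell-free coupled assay with 20 nM USP2 core, 20 nM Ub-PLA2 and 20 uM NBD C6-HPC, 2.5 h incubation. Activity normalized to NEM control.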
15-hLO-2 inh – blocks human 15-lipoxygenase 2 activity; O15296; purified 15hLO-2, xylenol orange hydroperoxide absorbance; Potency, µM (highest dose often 57.1 µM), for the others: at the top dose activity change, negative = inhibition, actives largely listed as inhibitors; hit rate 0.56% among 110,000; AID 881; note: % is set by controls: 0 for no effect and ±100 for the full control effect; nearly all actives have a fitted effect of over 60% in size
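Enzyme 50 nM, AA 45 uM, 25 mM Hepes pH 7.5 + 0.01% Triton X-100; cpd preinc 15 min RT, rxn 90 min RT; stop/detect with 200 uM XO + 300 uM Fe(II) in 50 mM H2SO4, 30 min; A573/A405.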
Caspase-1 inhib – caspase-1 (human) inhibition, allosteric or competitive; hit rate 0.03% among 75,000; P29466; Caspase-1 enzyme, Ac-WEHD-AFC fluorogenic rate; Potency, µM (titrated, usually from 57.5 µM), without a hit: top-dose activity change, negative = inhibition, actives largely listed as inhibitors;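 note: plate controls were vehicle for no effect and no substrate for full effect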
Casp7 inh – blocks human caspase-7 allosterically or competitively | hit rate 0.02% among 75,000 | P55210 | Potency, µM (titrated, usually from 57.5 µM), without a hit: at the highest dose activity change, negative = inhibition, most hits filed as inhibitors | recombinant caspase-7, Ac-DEVD-AFC fluorescence rate | AID 889; active = well fitted inhibition curve with a large enough effect in the main read-out, with a control signal flat, not every such curve was filed as active; inconclusive = small, poorly fitted or top-dose-only effect, or a change in a side signal; note: % of control where 0% means no effect
Ub-GFP proteasome – proteasome inhibitors stabilizing ubiquitin-GFP reporter. Ubiquitin-GFP reporter cells, proteasome inhibition, GFP fluorescence; response scale: untreated = 0%, 10 µM MG-132 = 100%. Potency, µM (series often up to 45.9 µM), without a hit: top-dose activation (GFP accumulation), usual class: activators. 67,000 tested, under 10 active. AID 526; active = well fitted activation curve with a large enough effect, not every such curve was filed as active; inconclusive = small, poorly fitted or top-dose-only effect, or another doubt; inactive = no such curve, though single readings can be large or run the other way
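Proteasome block read as GFP accumulation: ubiquitin(G76V)-GFP U2OS cells exposed to compound (2.9 nM–46 uM) for 4 hr at 37 C. Normalization used untreated cells as 0% and 10 uM MG-132 as 100%; concentration-response curves fitted.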
15-hLO inh – blocks human 15-lipoxygenase activity; purified 15hLO-1, xylenol orange hydroperoxide absorbance; Potency, µM (series often up to 57.1 µM), inactives show top-dose activity change, negative = inhibition, actives largely listed as inhibitors; hit rate 1.4% among 74,000; AID 887; note: % is set by controls: 0 for no effect and ±100 for the full control effect; nearly all actives have a fitted effect of over 55% in size
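Inhibition is scored from a chromogenic endpoint. After 15 min enzyme-compound contact, arachidonic acid (50 uM final) reacts 6 min with 40 nM 15hLO-1 at room temperature, then Fe-XO reagent is added for 30 min and absorbance ratio recorded.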
* = called active by the depositor; ? = inconclusive; · = not tested or not shown; ! = not confirmed by another sample; [ ] = another dose, or the depositor's remark. Unless noted, calls come from the whole dose curve; as a rule, active = well fitted curve in the direction sought with a large enough effect; inconclusive = small, poorly fitted or top-dose-only effect, or another doubt; inactive = no such curve, though single readings can be large; an effect the other way counts as inactive or inconclusive. Potency is the fitted concentration of half-maximal effect.

SMILES | USP2a inh | 15-hLO-2 inh | Caspase-1 inhib | Casp7 inh | Ub-GFP proteasome | 15-hLO inh
N[C@@H](CO)C(=O)NNCc1ccc(O)c(O)c1O | -12%[17.1 µM] | 32%[25.6 µM] | -4%[25.7 µM] | 0%[25.7 µM] | -3%[20.5 µM] | 9%[25.6 µM]
C[C@@H]1C[C@@H]2[C@H]3CCC4=CC(=O)C=C[C@]4(C)[C@]3(Cl)[C@@H](O)C[C@@]2(C)[C@@]1(O)C(=O)CO | 8% | 10% | -1% | 1% | 0% | -17%
Cc1cccc2cc3c(nc12)SC(=NCC1CCCO1)N(Cc1ccco1)C3 (configuration not stated) | · | -13% | -13% | -19% | 7% | 10µM*
CC1=CC(C#N)(C#N)C(C#N)(C#N)C(c2ccccc2)N1 (configuration not stated) | 2% | -3% | · | ? | -1% | -8%
C=C(C#N)C(=O)OCC | · | -8% | 2% | 1% | · | 0%
CCOC(=O)c1c(C)oc2c1c(C(c1cccnc1)N1CCN(C)CC1)c(O)c1ccccc12 (configuration not stated) | 23% | 7% | 0% | 0% | -3% | -30%
COc1ccc(CCNC(=S)NC(=O)c2ccccc2)cc1OC | · | 13µM* | · | · | · | ·
Cc1cccc(C(=O)Nc2cccc(OC(=O)c3cccc(C)c3)c2)c1 | · | 11% | · | · | · | ·
COc1cc([C@@H]2Oc3cc([C@H]4Oc5cc(O)cc(O)c5C(=O)[C@H]4O)ccc3O[C@H]2CO)ccc1O | · | -29% | -1% | -6% | 1% | 2µM*
C=CCn1c(=O)c(C(=O)NCCNCC)c(O)c2ccccc21 | 13µM* | 8% | 1% | 2% | 6% | 15%
COC(=O)CSC1=C(C#N)C(c2ccc3c(c2)OCO3)C2=C(CCCC2=O)N1 (configuration not stated) | · | 4% | · | · | · | ·
C[C@@H]1c2cccc(O)c2C(O)=C2C(=O)[C@@]3(O)C(O)=C(C(N)=O)C(=O)[C@@H](N(C)C)[C@@H]3[C@@H](O)[C@@H]21 | 16µM* | 6%[25.6 µM] | -6%[25.7 µM] | -5%[25.7 µM] | -9%[20.5 µM] | 12%[25.6 µM]
COc1ccc(OC)c(NC2c3ncccc3C(=O)N2Cc2ccco2)c1 (configuration not stated) | -11% | -21% | 3% | -1% | 10% | ?
CCOc1cc(-c2cc(-c3ccc(N)cc3)nc(N)c2C#N)ccc1O | · | -23% | · | ? | -1% | 25µM*
Nc1nc(Nc2ccccc2)nc2c1ncn2[C@@H]1O[C@@H](CO)[C@H](O)[C@@H]1O | 4% | 5% | 2% | 2% | 7% | 6%
O=C(NCCO)c1ccc(-n2c(=O)c(=O)[nH]c3ccccc32)cc1 | · | · | -2% | -1% | · | 4%
O=C(CSc1nc2ccc(S(=O)(=O)N3CCOCC3)cc2[nH]1)N1CCOCC1 | -5% | -15% | -3% | 1% | -3% | 7.9µM*
COC(=O)c1cc(=O)c(O)c2c(O)c(O)ccc2c1 | 15% | -17% | ? | ? | · | ?
CCN(CC)CCN(Cc1cc2cc3c(cc2[nH]c1=O)OCCO3)C(=O)NC1CCCCC1 | 4% | 26% | -14% | -8% | 0% | 0%
Nc1ncnc2c1ncn2[C@@H]1O[C@@H](CO)[C@H](O)[C@@H]1O | -3% | -6% | 5% | 1% | -5% | -4%
NC(=O)CNCCC(c1ccccc1)c1ccccc1 | 5% | 42% | 0% | -1% | 0% | 20µM*!
CC(=O)C(Sc1nc(N2CCOCC2)nc(N2CCOCC2)n1)C(=O)Nc1ccccc1 (configuration not stated) | 30% | 1% | -16% | -24% | -6% | 16µM*
Cc1ccc(-c2c3c([nH]c(=S)c2C#N)CCCC3)o1 | 25% | ? | -2% | -15% | -8% | 10µM*
COc1cc(-c2ccc(N=Nc3ccc4c(S(=O)(=O)O)cc(S(=O)(=O)O)c(N)c4c3O)c(OC)c2)ccc1N=Nc1ccc2c(S(=O)(=O)O)cc(S(=O)(=O)O)c(N)c2c1O | 77%[17.1 µM] | 25µM* | -4% | -11% | -5% | ?
CC(N=Cc1cccc(O)c1O)c1ccccc1 (configuration not stated) | 37% | ? | -12% | -22% | 15% | 13µM*
SMILES | USP2a inh | 15-hLO-2 inh | Caspase-1 inhib | Casp7 inh | Ub-GFP proteasome | 15-hLO inh
COCCSc1ccccc1C(=O)Nc1nccs1 | 2% | ? | 0% | 1% | 3% | -10%
CCc1ccc(S(=O)(=O)Nc2ccc(O)c(C(=O)O)c2)cc1 | · | · | 0% | 1% | · | -6%
CCN(CC)CCNC(=O)CCCCn1c(=S)[nH]c2c([nH]c3ccc(OC)cc32)c1=O | 41% | -29% | 1% | 1% | -7% | 13µM*
O=C1Nc2ccc(I)cc2/C1=C/c1cc(Br)c(O)c(Br)c1 | -18% | ? | -14% | -20% | -1% | 13µM*
CC(C)(C(=O)O)c1ccc([C@@H](O)CCCN2CCC(C(O)(c3ccccc3)c3ccccc3)CC2)cc1 | 9% | -1% | 3% | 0% | 0% | -5%
O=C(NC(NC(=S)Nc1ccccc1)C(Cl)(Cl)Cl)c1cccc(Cl)c1 (configuration not stated) | · | 25µM* | · | · | · | ·
O=C(NCCN1CCCC1)c1ccc(-n2c(=O)c(=O)[nH]c3ccccc32)cc1 | · | · | -2% | 0% | · | -4%
CCC(C)c1ccccc1O (configuration not stated) | · | 4% | 0% | 0% | · | -2%
CCc1ccc(CCC(=O)Nc2sc3c(c2C#N)CCCC3)o1 | 27% | -14% | -9% | -17% | 3% | 16µM*
